# Data as given in the supplement of paper PMC8975748.
# Counter-ions that a name gives are not always drawn.
# Test system: Saccharomyces cerevisiae BY4741 SeMeCo community
# Assay: z-score of subpopulation abundance vs DMSO median, subpopulation auxotrophic for H; higher = larger share of this subpopulation than in DMSO controls
# Settings: 10 µM; 24 h; SM minimal medium; subpopulation (auxotrophy): H
# Experimental: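 Fluorescent four-plasmid SeMeCo (self-establishing metabolically cooperating S. cerevisiae BY4741 community; plasmids pH-mRuby2, pL-mWasabi, pU-eCFP, pM-TagRFP657) was grown 24 h in minimal SM medium with each Selleck FDA-approved drug at 10 µM in 384-well plates. Cells were fixed and imaged by high-content confocal microscopy. For each auxotrophic subpopulation (and the prototroph), a z-score gives the deviation from the DMSO vehicle-control population median.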
row,Structure (SMILES),z-score of subpopulation abundance
1,Cc1cc(C)nc(O)n1.O=C(Nc1ccc([N+](=O)[O-])cc1)Nc1ccc([N+](=O)[O-])cc1 [Nicarbazin],-0.25
2,C[C@]12CC[C@@H]3c4ccc(O)cc4CC[C@H]3[C@@H]1C[C@@H](O)[C@@H]2O [Estriol],0.24
3,Nc1cc(C(Cl)=C(Cl)Cl)c(S(N)(=O)=O)cc1S(N)(=O)=O [Clorsulon],0.76
4,CN1C2CCC1CC(OC(=O)C(O)c1ccccc1)C2 (stereo not given) [Homatropine Bromide],-0.41
5,Cc1c(C(N)=O)cc([N+](=O)[O-])cc1[N+](=O)[O-] [Dinitolmide],-0.33
6,OC(Cn1cncn1)(Cn1cncn1)c1ccc(F)cc1F [Fluconazole],-2.16
7,Fc1ccc([C@@H]2CCNC[C@H]2COc2ccc3c(c2)OCO3)cc1 [Paroxetine HCl],0.09
8,Cc1nnc(SCC2=C(C(=O)O)N3C(=O)[C@@H](NC(=O)Cn4cc(Cl)c(=O)c(Cl)c4)[C@H]3SC2)s1 [Cefazedone],-0.61
9,COc1ccc2c3c1O[C@H]1C[C@@H](O)C=C[C@@]31CCN(C)C2 [Galanthamine HBr],0.1
10,CCCN[C@H]1CCc2nc(N)sc2C1 [Pramipexole],-0.21
11,C[N+]1(C)[C@@H]2CC[C@H]1C[C@@H](OC(=O)C(O)c1ccccc1)C2 (stereo not given in full) [Homatropine Methylbromide],-1.04
12,CCN(CC)CCOC(=O)c1ccc(N)cc1 [Procaine],-0.4
13,C[C@H]1[C@H](NC(=O)/C(=N\OC(C)(C)C(=O)O)c2csc(N)n2)C(=O)N1S(=O)(=O)O [Aztreonam],-0.29
14,Clc1ccc(CSC(Cn2ccnc2)c2ccc(Cl)cc2Cl)cc1 (stereo not given) [Sulconazole Nitrate],22
15,O=C1C(N(CO)C(=O)NCO)N(CO)C(=O)N1CO (stereo not given) [Diazolidinyl urea],-0.72
16,CC(C)[N+]1(C)[C@@H]2CC[C@H]1C[C@@H](OC(=O)C(CO)c1ccccc1)C2 (stereo not given in full) [Ipratropium Bromide],-0.17
17,NC(=O)N/N=C/c1ccc([N+](=O)[O-])o1 [Nitrofural],-0.29
18,C[C@H]1O[C@@H](O[C@H]2[C@@H](O)C[C@H](O[C@H]3[C@@H](O)C[C@H](O[C@H]4CC[C@@]5(C)[C@H](CC[C@@H]6[C@@H]5C[C@@H](O)[C@]5(C)[C@@H](C7=CC(=O)OC7)CC[C@]65O)C4)O[C@@H]3C)O[C@@H]2C)C[C@H](O)[C@@H]1O [Digoxin],0.21
19,Cc1cccc(C)c1OCC(C)N (stereo not given) [Mexiletine HCl],-0.52
20,CN1CCC(=C2c3ccccc3C=Cc3ccccc32)CC1 [Cyproheptadine hydrochloride],-0.32

row,Structure (SMILES),z-score of subpopulation abundance
1,O=C(Nc1c(Cl)cncc1Cl)c1ccc(OC(F)F)c(OCC2CC2)c1 [Roflumilast],-0.65
2,CC1(C)S[C@@H]2[C@H](NC(=O)[C@H](N)c3ccccc3)C(=O)N2[C@H]1C(=O)O [Ampicillin Trihydrate],0.41
3,COc1ccc2[nH]c([S+]([O-])Cc3ncc(C)c(OC)c3C)nc2c1 (stereo not given) [Omeprazole],1.65
4,CO/N=C(/C(=O)N[C@@H]1C(=O)N2C(C(=O)OCOC(=O)C(C)(C)C)=C(C)CS[C@H]12)c1csc(N)n1 [Cefetamet pivoxil hydrochloride],1.26
5,CCCCCCCCCC(=O)NC1C(Oc2c3cc4cc2Oc2ccc(cc2Cl)C(OC2OC(CO)C(O)C(O)C2NC(C)=O)C2NC(=O)C(NC(=O)C4NC(=O)C4NC(=O)C(Cc5ccc(c(Cl)c5)O3)NC(=O)C(N)c3ccc(O)c(c3)Oc3cc(O)cc4c3)c3ccc(O)c(c3)-c3c(OC4OC(CO)C(O)C(O)C4O)cc(O)cc3C(C(=O)O)NC2=O)OC(CO)C(O)C1O (stereo not given) [Teicoplanin],0.94
6,O=C(O)C1=C(CSc2nnnn2CS(=O)(=O)O)CS[C@@H]2[C@H](NC(=O)[C@H](O)c3ccccc3)C(=O)N12 [Cefonicid sodium],0.28
7,Cc1cc(O)c(C(=O)N[C@@H](C(=O)N[C@@H]2C(=O)N3C(C(=O)O)=C(CSc4nnnn4C)CS[C@H]23)c2ccc(O)cc2)cn1 [Cefpiramide sodium],-0.05
8,O=C(C1CCCCC1)N1CC(=O)N2CCc3ccccc3C2C1 (stereo not given) [Praziquantel],-0.1
9,C[C@@H](O)[C@H]1C(=O)N2C(C(=O)O)=C([C@H]3CCCO3)S[C@H]12 [Faropenem Sodium],0.32
10,Nc1ccc(S(=O)(=O)c2ccc(N)cc2)cc1 [Dapson],0.61
11,COc1ccc2cc3[n+](cc2c1OC)CCc1cc2c(cc1-3)OCO2 [Berberine chloride],0.04
12,COCCCC/C(=N\OCCN)c1ccc(C(F)(F)F)cc1 [Fluvoxamine maleate],-0.64
13,C[N+](C)(C)CCOC(=O)CCC(=O)OCC[N+](C)(C)C [Succinylcholine Chloride Dihydrate],-0.95
14,CCOC(=O)C1=C(C)NC(C)=C(C(=O)OC)C1c1cccc([N+](=O)[O-])c1 (stereo not given) [Nitrendipine],-0.06
15,Oc1c(Cl)cc(Cl)c2cccnc12 [Chloroxine],13.2
16,Cc1c(OCC(F)(F)F)ccnc1C[S+]([O-])c1nc2ccccc2[nH]1 (stereo not given) [Lansoprazole],1.84
17,CN[C@@H]1[C@H](O)[C@H](NC)[C@H]2O[C@@]3(O)C(=O)C[C@@H](C)O[C@H]3O[C@@H]2[C@H]1O [Spectinomycin 2HCl],-0.79
18,CO[C@H]1C[C@@H]2CC[C@@H](C)[C@@](O)(O2)C(=O)C(=O)N2CCCC[C@H]2C(=O)O[C@H]([C@H](C)C[C@@H]2CC[C@@H](OC(=O)C(C)(CO)CO)[C@H](OC)C2)CC(=O)[C@H](C)/C=C(\C)[C@@H](O)[C@@H](OC)C(=O)[C@H](C)C[C@H](C)/C=C/C=C/C=C/1C,13.5
19,CC(=O)[O-].[K+] [Potassium acetate],-0.01
20,NC(=O)OCC(COC(N)=O)c1ccccc1 [Felbamate],-0.6
